The source of these data is PubChem BioAssay (Tox21).

Unmarked numbers belong to inactive results. Inconclusive results are not listed. The source made the active and inactive calls. Unless noted, calls come from the whole dose curve; as a rule, active = well fitted curve in the direction sought with a large enough effect in the repeat runs; inconclusive = weak or mixed curves; inactive = no such curve, though single readings can be large; an effect the other way counts as inactive or inconclusive.

Assay [1] is described as follows: A CellTox Green Cytotoxicity Assay to monitor cytotoxicity in HEK293 cells - 16 hour (AID 1224888). Note: nearly all actives have a fitted effect of over 35% in size. Note: potency is the fitted concentration of half-maximal effect. In outline:
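Homogeneous no-lysis format: HEK293 cell suspension mixed with CellTox Green reagent, seeded, incubated 5 h at 37 C/5% CO2, then dosed by pintool with compound in DMSO.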

Assay [2] in a line: qHTS RealTime-Glo MT Cell Viability Assay in HepG2 cells - 0 hour (AID 1224889). Note: nearly all actives have a fitted effect of over 50% in size. Note: potency is the fitted concentration of half-maximal effect. An outline of the steps: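 HepG2 cells (600/well) were dispensed with RealTime-Glo reagents, incubated 5 h at 37 °C, then treated with compounds in DMSO for up to 40 h. Nonlytic NanoLuc luminescence reflecting viable cells was read at each stated time point.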
For orientation: Quantitative high-throughput screening tests each substance at several concentrations.

Assay [3] in a line: A CellTox Green Cytotoxicity Assay to monitor cytotoxicity in HepG2 cells - 8 hour (AID 1224890). Note: nearly all actives have a fitted effect of over 45% in size. An outline of the steps:
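Fluorescent DNA-binding dye, 600 HepG2 cells/well, 5 h preincubation then compound in DMSO; same plates read at 0–40 h, 37 C.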

Assay [4] can be described thus: qHTS assay to identify small molecule antagonists of the estrogen receptor alpha (ER-alpha) signaling pathway using the BG1 cell line in the presence of 0.1 nM 17-beta-estradiol - cell viability counter screen (AID 1259241). Note: nearly all actives have a fitted effect of over 40% in size. An outline of the steps:
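In this screen, hormone-deprived VM7Luc4E2 cells were seeded at 4,000 per well, dosed with compound and 0.1 nM estradiol final, and incubated 22 hr at 37C and 5% CO2; fluorogenic live-cell protease signal reported viability.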

Assay [5] concerns the target Estrogen receptor (Homo sapiens) (UniProt P03372). The assay is described as follows: qHTS assay to identify small molecule antagonists of the estrogen receptor alpha (ER-alpha) signaling pathway using the BG1 cell line in the presence of 0.1 nM 17-beta-estradiol (AID 1259244). Note: nearly all actives have a fitted effect of over 50% in size. In outline: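 Seeding of stripped-serum-adapted VM7Luc4E2 cells, 24 h attachment, compound transfer, then 0.1 nM final 17beta-estradiol; after 22 h incubation, ONE-Glo reagent and luminescence reading.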

Assay [6] can be described thus: qHTS assay to identify small molecule HDAC inhibitors (AID 1259364).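 Note: wild-type HCT-116 cells with endogenous class I/II HDAC activity; top concentration of the series differs between compounds; nearly all actives have a fitted effect of over 45% in size.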 An outline of the steps:
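After a 2 hr compound incubation (37C, 5% CO2), HCT-116 cells seeded at 1,500/well the day before received HDAC-Glo reagent; signal read as luminescence after 30 min at room temperature.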

Assay [7] can be described thus: qHTS assay to identify small molecule HDAC inhibitors - cell viability counter screen (AID 1259365). Note: series mostly up to about 92 µM; nearly all actives have a fitted effect of over 50% in size. In outline:
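Measured quantity is CellTiter-Glo luminescence from wild-type HCT-116 cells after compound incubation of 2hr at 37C, 5% CO2; reagent developed 30min at room temperature.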

Assay [8] is described as follows: qHTS assay to identify small molecule agonists of the sonic hedgehog signaling (Shh) pathway - cell viability counter screen (AID 1259366). Note: nearly all actives have a fitted effect of over 50% in size. An outline of the steps: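 In quantitative high-throughput format, 3T3 Gli1-Luc cells were exposed to compounds for 24hr and multiplexed for viability using CellTiter-Fluor, incubated 1hr at 37C before the fluorescence read.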

The nature of assay [9]: qHTS assay to identify small molecule antagonists of the sonic hedgehog signaling (Shh) pathway - cell viability counter screen (AID 1259367). Note: nearly all actives have a fitted effect of over 55% in size. An outline of the steps:
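Conditioned medium drove Shh signaling in 3T3 Gli1-Luc cells exposed to compounds at 37C and 5% CO2. Viability was determined from CellTiter-Fluor fluorescence, with reagent incubated 1 hr after 23 hr of treatment.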

Assay [10] is described as follows: qHTS assay to identify small molecule agonists of the sonic hedgehog signaling (Shh) pathway (AID 1259368; calls by dose curve;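 note: NIH/3T3-derived 3T3Gli1-Luc cells carrying a stable Gli1-driven firefly luciferase reporter; series mostly up to about 92 µM; nearly all actives have a fitted effect of over 15% in size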). In outline:
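Stable NIH/3T3 Gli1-Luc reporter clone; 24 hr cpd exposure after a 4 hr settling period; luminescence endpoint.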

Assay [11] in a line: qHTS assay to identify small molecule antagonists of the sonic hedgehog signaling (Shh) pathway (AID 1259369; calls by dose curve; note: nearly all actives have a fitted effect of over 45% in size). An outline of the steps:
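Gli1 transcriptional reporter (firefly Luc) in NIH/3T3 background, conditioned-medium activated. 24hr exposure, luminescence endpoint.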

Assay [12] concerns the target Estrogen receptor beta (Homo sapiens) (UniProt Q92731). The assay is described as follows: qHTS assay to identify small molecule agonists of the estrogen receptor beta (ER-beta) signaling pathway (AID 1259377; active = well fitted activation curve with a large enough effect in the signal ratio in the repeat runs, not every such curve was filed as active; the % refers to the signal ratio). In outline:
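Reporter cells (HEK293T, ER-beta-UAS-bla) receive compounds or DMSO after a 6 hr pre-incubation. They then incubate 16 hr at 37C/5% CO2, and fluorescence from LiveBLAzer B/G substrate is measured after 2 hours at room temperature.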

For assay [13] the target is unchanged. The experiment in a line: qHTS assay to identify small molecule antagonists of the estrogen receptor beta (ER-beta) signaling pathway (AID 1259378; active = well fitted inhibition curve with a large enough effect in the signal ratio in the repeat runs, not every such curve was filed as active; the % refers to the signal ratio). In outline:
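ER-beta-UAS-bla HEK293T (GripTite) cells in 2% charcoal-stripped FBS medium were preincubated 6 hr at 37C, dosed with compound, then stimulated with 1 nM E2 (final) for 16 hr; beta-lactamase reporter read by B/G FRET fluorescence after 2 hr substrate loading.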

A short description of assay [14]: qHTS assay to identify small molecule agonists of the androgen receptor (AR) signaling pathway in the presence of an antagonist - cell viability counter screen (AID 1259379).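 Note: MDA-kb2 human breast cancer cells carrying an MMTV luciferase reporter; series mostly up to about 92 µM; nearly all actives have a fitted effect of over 25% in size.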 In outline:
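Counter screen for cell viability run in parallel with the AR agonist-mode luciferase assay. MDA-kb2 cells were co-treated with nilutamide (3.0uM final) and compounds, then incubated 16 hr at 37C, and CellTiter-Fluor fluorescence was measured.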

The nature of assay [15]: qHTS assay to identify small molecule agonists of the estrogen receptor beta (ER-beta) signaling pathway - cell viability counter screen (AID 1259380). Note: nearly all actives have a fitted effect of over 30% in size. In outline: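 In this qHTS counter screen, HEK293T cells carrying an ER-beta/UAS beta-lactamase reporter, grown in 2% charcoal-stripped FBS, received compound for 16 hr; ATP-based CellTiter-Glo luminescence was then read after 30 min at room temperature.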

The nature of assay [16]: qHTS assay to identify small molecule phospholipidosis (PLD) inducers (AID 1259344; active = well fitted curve in the direction sought with a large enough effect; an effect the other way counts as inactive or inconclusive). An outline of the steps:
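After 4 h attachment on collagen I, HepG2 cells were dosed with compound alongside LipidTOX Red, kept 24 h at 37 C, fixed, and imaged for lamellar phospholipid pits.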

Assay [17] is described as follows: qHTS assay to identify small molecule antagonists of the androgen receptor (AR) signaling pathway using the MDA cell line in the presence of 0.5 nM R1881 - cell viability counter screen (AID 1259242). Note: nearly all actives have a fitted effect of over 45% in size. An outline of the steps:
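Human breast carcinoma MDA-kb2 cells, cultured without CO2, receive compounds alongside 0.5 nM (final) R1881 agonist. After 16 hr at 37C, viability is taken as live-cell protease signal.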
% is set by controls: 0 for no effect and ±100 for the full control effect.

Chain of Estrogen receptor (Homo sapiens) (P03372 whole entry, looked up): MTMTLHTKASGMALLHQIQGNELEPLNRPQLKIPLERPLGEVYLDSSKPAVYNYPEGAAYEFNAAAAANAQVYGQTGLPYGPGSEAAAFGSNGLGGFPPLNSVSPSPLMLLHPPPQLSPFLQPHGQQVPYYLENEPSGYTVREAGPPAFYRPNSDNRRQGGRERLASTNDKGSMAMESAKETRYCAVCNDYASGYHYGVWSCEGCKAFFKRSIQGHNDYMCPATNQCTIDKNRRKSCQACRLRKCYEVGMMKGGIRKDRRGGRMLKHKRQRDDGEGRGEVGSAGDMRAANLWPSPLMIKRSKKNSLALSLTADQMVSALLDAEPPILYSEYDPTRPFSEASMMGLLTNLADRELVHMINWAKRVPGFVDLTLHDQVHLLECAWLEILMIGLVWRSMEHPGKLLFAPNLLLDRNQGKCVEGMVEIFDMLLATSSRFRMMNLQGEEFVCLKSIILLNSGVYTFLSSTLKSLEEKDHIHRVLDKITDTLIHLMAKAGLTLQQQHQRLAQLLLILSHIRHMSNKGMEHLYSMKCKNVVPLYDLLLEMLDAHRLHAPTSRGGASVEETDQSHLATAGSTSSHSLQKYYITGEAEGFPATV
Chain of Estrogen receptor beta (Homo sapiens) (Q92731 whole entry, looked up): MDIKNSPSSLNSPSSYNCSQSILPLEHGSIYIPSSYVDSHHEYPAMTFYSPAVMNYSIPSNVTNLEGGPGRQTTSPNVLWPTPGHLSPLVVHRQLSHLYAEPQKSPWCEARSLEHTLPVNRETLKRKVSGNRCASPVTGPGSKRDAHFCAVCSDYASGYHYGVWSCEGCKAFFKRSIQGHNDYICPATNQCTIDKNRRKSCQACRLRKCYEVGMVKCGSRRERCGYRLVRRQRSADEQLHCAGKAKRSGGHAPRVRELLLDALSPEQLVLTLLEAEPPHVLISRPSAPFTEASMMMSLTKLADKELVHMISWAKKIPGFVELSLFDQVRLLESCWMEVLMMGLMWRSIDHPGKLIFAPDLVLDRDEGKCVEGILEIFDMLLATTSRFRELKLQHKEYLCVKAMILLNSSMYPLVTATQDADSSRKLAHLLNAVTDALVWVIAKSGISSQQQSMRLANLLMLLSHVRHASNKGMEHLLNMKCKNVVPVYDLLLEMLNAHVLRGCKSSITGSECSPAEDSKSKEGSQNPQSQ

For the compound `Cc1cc(C)c(C(=O)O)c(C)c1`, the Potency result in assay [1], in assay [2], in [3], in assay [6], in [11] and in assay [12] was “inactive” each time. The Potency entry in [13] was “inactive”. The outcome in assay [4], in assay [5], in assay [7], in assay [8], in assay [9] and in assay [10] was inactive. Further, the outcome in [14] and in assay [15] was inactive.
As to `CCCC(=O)OC/C=C(\C)CCC=C(C)C`, the Potency in assay [1] is 54.9 µM (active). For the same compound, the Potency result in assay [2], in [3], in assay [6], in assay [11], in assay [12] and in [13] was “inactive” in each case. The result in assay [4], in [5], in assay [7], in assay [8], in [9] and in [10] was inactive. The outcome in assay [14] was inactive.
For `C[C@]12CCC(=O)C=C1CC[C@H]1[C@@H]3CC[C@](O)(C(=O)CO)[C@@]3(C)C[C@H](O)[C@@]12F`, the Potency entry in assay [1], in [3], in [6], in [11], in assay [12] and in [13] was “inactive” throughout. Moreover, the Potency in [2] was 2.13 µM (active). Besides, the result in assay [4], in assay [5], in [16], in assay [7], in [8] and in [9] was inactive. Also, the call in assay [10] and in assay [14] was inactive.
Regarding `CCc1occc(=O)c1O`, the Potency entry in [2], in assay [3], in [6] and in assay [11] was “inactive” in each case. Also, the outcome in assay [4], in assay [17], in assay [5], in assay [7], in assay [8] and in assay [9] was inactive. Further, the result in [10] and in assay [14] was inactive.
Regarding `CC1OCCC1=O` (stereo not drawn), the Potency entry in assay [1], in assay [2], in assay [3], in [11], in [12] and in [13] was “inactive” in each case. Moreover, the outcome in assay [4], in assay [17], in assay [5], in [7], in [8] and in [9] was inactive. Moreover, the compound was called inactive in [10], in assay [14] and in [15].
Take `Cc1ccc(N)cc1S(=O)(=O)O`: the Potency entry in [2], in assay [3], in [6], in assay [11], in assay [12] and in [13] was “inactive” each time. Further, the outcome in [4], in [5], in assay [7], in assay [8], in assay [9] and in assay [10] was inactive. In addition, the result in assay [14] and in assay [15] was inactive.
`CCOC(CN1CCN(CC(C)C(=O)c2ccccc2)CC1)c1ccccc1` (stereo not drawn): the activity change is -4.55% [at 15.8 µM, hits give high values] in assay [1] and 0.16% [at 18.9 µM] in assay [10]. For the same compound, the activity change, negative = cytotoxicity is 0.232% [at 15.8 µM] in assay [2]; -7.75% [at 19 µM] in assay [4]; -3.08% [at 19 µM] in [7]; -6.08% [at 19 µM] in assay [14]; -10.4% [at 19 µM] in [15]. For the same compound, the cytotoxicity increase in assay [3] is -9.59% [at 15.8 µM]. The viability change, negative = cytotoxic is -2.37% [at 19 µM] in assay [17], -6.98% [at 19 µM] in assay [8] and -0.0061% [at 19 µM] in assay [9]. For the same compound, in assay [11], the activity change, negative = inhibition is -3.93% [at 19 µM].
Consider `CN(C)CCN(C)CCO`, for which the Potency entry in [1], in assay [2], in assay [3], in [6], in assay [11] and in assay [12] was “inactive” in each case. For the same compound, the Potency entry in [13] was “inactive”. Moreover, the result in [4], in assay [17], in assay [5], in [7], in [8] and in assay [9] was inactive. In addition, the compound was called inactive in [10], in assay [14] and in assay [15].
Regarding `CN(C)CC/C=C1/c2ccccc2COc2ccc(CC(=O)O)cc21`, the Potency result in assay [1], in assay [3], in assay [12] and in assay [13] was “inactive” each time. Also, the result in assay [4], in [17], in assay [16], in assay [7], in assay [8] and in assay [10] was inactive. Besides, the result in [14] and in [15] was inactive.
In the case of `CCCCOC(=O)[C@H](C)O`, the Potency result in assay [1], in assay [2], in [3] and in assay [11] was “inactive” each time. Besides, the result in [4], in assay [17], in [5], in assay [7], in assay [8] and in assay [9] was inactive. Further, the compound was called inactive in assay [10], in assay [14] and in assay [15].
